# Bioassay records (PubChem BioAssay)
# L3MBTL1 inh: L3MBTL1 (human) inhibition; AID 485360; AlphaScreen L3MBTL1–H3K9me1 peptide binding; Potency, µM (top dose mostly 57.1 µM), for the others: at the top dose activity, negative = inhibition, usual class: inhibitors; Q9Y468; actives 0.66% (n = 230,000); also: % is scaled to controls: 0 for no effect and ±100 for the full control effect; nearly all actives have a fitted effect of over 60% in size
#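 First, the protein-peptide complex forms for 30 min at room temperature (L3MBTL1 50 nM, biotinylated H3K9me1 peptide 75 nM). Next, compounds are pin-transferred and incubated 30 min. Finally, AlphaScreen beads are added and read after 30 min.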
# BAZ2B inh: BAZ2B (human) inhibition; Q9UIF8; actives 4.4% (n = 360,000); Potency, µM (highest dose often 114 µM), for the others: at the highest dose activity change, negative = inhibition, most hits filed as inhibitors; AlphaScreen BAZ2B-H3K14Ac peptide displacement; AID 504333; also: % is scaled to controls: 0 for no effect and ±100 for the full control effect; nearly all actives have a fitted effect of over 60% in size
#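 Compounds, titrated to a top concentration of 110 uM, were incubated 30 min at room temperature with preformed BAZ2B/acetyl-K14 H3 peptide complex (50 nM each). Proximity signal was measured by AlphaScreen after 20 min with beads.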
# HP1b binding inh: inhibitors of HP1-beta chromodomain binding to methylated histone tails; P83916; AlphaScreen HP1-beta / biotin-H3K9me3 peptide binding; Potency, µM (titrated, usually from 114 µM), for inactives: top-dose activity change, negative = inhibition, most hits filed as inhibitors; actives 0.56% (n = 390,000); also: nearly all actives have a fitted effect of over 70% in size
#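 Compound inhibition of the preformed complex between 50 nM HP1-beta and 50 nM biotinylated H3K9me3 peptide was read by AlphaScreen. Buffer was PBS pH 7.4 with 0.01% Tween-20. Incubations ran 30 min at room temperature, with 10 ug/mL donor/acceptor beads.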
# JMJD2A Tudor: blocks the human JMJD2A Tudor domain; AlphaScreen JMJD2A-Tudor / H3K4me3 peptide binding; O75164; actives 4.4% (n = 390,000); Potency, µM (top dose mostly 114 µM), without a hit: top-dose activity change, negative = inhibition, most hits filed as inhibitors; also: % is scaled to controls: 0 for no effect and ±100 for the full control effect; nearly all actives have a fitted effect of over 50% in size
# PLK1 PBD inh: blocks phosphopeptide binding to human PLK1 polo-box domain; Potency, µM, inactives show max response, negative = inhibition, actives largely listed as inhibitors; P53350; actives 2.8% (n = 360,000); Plk1 PBD binding of FITC phosphopeptide, fluorescence polarization; also: series mostly up to about 57 µM; % is scaled to controls: 0 for no effect and ±100 for the full control effect; nearly all actives have a fitted effect of over 65% in size
# VDR inhibitor: vitamin D3 receptor (human) inhibition. AID 504847. VDR-SRC2-3 peptide fluorescence polarization, 2 h. Potency, µM, for inactives: max response, negative = inhibition, most hits filed as inhibitors. actives 0.93% (n = 400,000); also: % is scaled to controls: 0 for no effect and ±100 for the full control effect
#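 Reagent solutions, kept cold and dark, are dispensed first; compounds are then pinned in at 23 nl, plates briefly spun, and incubated 2 h at ambient temperature. Inhibition of VDR–SRC2-3 peptide binding is read by fluorescence polarization.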
# Starred values were filed as active, the others as inactive; ? = inconclusive; . = no result shown; [ ] = another dose, or the depositor's remark. Most compounds without a hit are left out; they make up all but 6.9% or so of the library. Calls follow the shape of the dose curve; as a rule, active = well fitted curve in the direction sought with a large enough effect; inconclusive = small, poorly fitted or top-dose-only effect, or another doubt; inactive = no such curve, though single readings can be large; an effect the other way counts as inactive or inconclusive. Potency is read from the fitted curve at half-maximal effect.
SMILES,L3MBTL1 inh,BAZ2B inh,HP1b binding inh,JMJD2A Tudor,PLK1 PBD inh,VDR inhibitor
O=C(O)c1ccc(N/N=C/c2ccc(-c3ccccc3)cc2)cc1,.,.,-13%,-33%,27µM*,-15%
COC(=O)c1sc2nc(C)nc(SCC(=O)C(C)(C)C)c2c1C,.,1%,57%,1%,-2%,23%
CN(C)c1ccc(CNC(=O)c2sc3ncccc3c2-n2cccc2)cc1,.,18µM*,?,28µM*,.,3%
CCCCC(c1nnnn1CCOC)N1CCN(C(=O)c2ccco2)CC1 (stereo not drawn),.,50µM*,30%,12%[11.4 µM],?,-7%
Cn1cnc(S(=O)(=O)N2CCCC(C(=O)NCc3ccc(F)cc3)C2)c1 (stereo not drawn),.,-4%,38%,5%,.,8%
Cc1c(NC(=O)Oc2ccccc2)sc(=S)n1C,.,?,-14%,-31%,15µM*,-5%
C/C(=N\NC(=O)c1cccc(F)c1)c1ccc(NC(=O)Cc2ccccc2)cc1,.,-12%,26%,-22%,-1%,-3%
COc1ccc(/C=C/C(=O)C23CC4CC(CC(C4)C2)C3)cc1CN1CCOCC1,-10%,?,?,?,-12%,-27%
C=C(C)C(=O)N1CC2(CC(c3cccc(NC(=O)/C=C\C=C/C)c3)=NO2)C[C@H]1C(N)=O (stereo partly drawn),.,-17%,-22%,11µM*,24µM*,89µM*
Cc1cc(F)ccc1S(=O)(=O)Nc1ncnc2sc3c(c12)CCC3,.,3%,2%,-16%[11.4 µM],17µM*,-7%
Cn1c(SCC(=O)N/N=C/c2ccco2)nc2ccccc21,-1%,-26%,39%,-9%,-3%,-1%
Cc1cc(Cl)ccc1OCCCC(=O)N1CCOCC1,0%,1%,52%,-2%[57.1 µM],-6%,-8%
CCOc1cc(NC(=O)C2CC2)c(OCC)cc1NC(=O)CCn1nnc2ccccc21,12%,9%,38%,-1%,2%,-4%
O=C(C1=C(O)C(=O)N(Cc2ccco2)C1c1cccnc1)c1cc2ccccc2o1 (stereo not drawn),.,-7%,10%,?,-25%,?
COc1ccc(CNc2nc(N)nc3nc[nH]c23)cc1,.,.,21%,-9%,.,12%
CCCCCC(=O)Nc1sc(C)c(C)c1C#N,9%,-29%,?,-9%,11µM*,?
CCOC(=O)c1sc(=S)n(C)c1N,-1%,-9%,18%,-12%,-2%,9%
Cc1oc2ccc(Br)cc2c(=O)c1-c1nn[nH]n1,7%,56µM*,6%,?,-4%,-9%
COc1ccc(/C=N/NC(=O)CN2CCSCC2)cc1C,-5%,50µM*,?,3.5µM*,1%,-4%
CC(C)c1ccc(NC(=O)Cn2cc(S(=O)(=O)Cc3cccc(Cl)c3)c3ccccc32)cc1,.,-13%,-15%,-14%,.,-4%
Cc1ccc(C2=CSC3=NNC4(CCCCC4)NN23)cc1,6%,?,-28%,45µM*,-23%,-8%
COc1ccc(NS(=O)(=O)c2cc(Br)cc3c2N(C(=O)C2CC2)CC3)cc1OC,.,8%,-3%,-4%,.,-8%
Cc1ccccc1CCNC(=O)c1ccc(Cl)c(S(=O)(=O)N2CC(C)OC(C)C2)c1 (stereo not drawn),4%,11%,9%,-13%,3%,9%
Cc1ccc(OCC(=O)Nc2ccc3c(c2)nc2n3CCOC2)cc1,1%,-33%,27%,-25%,-10%,10%
CC(C)C(=O)Nc1ccc(NC(=O)c2cccc3c(Br)cccc23)cc1,.,6%,11%,?,27µM*,?
SMILES,L3MBTL1 inh,BAZ2B inh,HP1b binding inh,JMJD2A Tudor,PLK1 PBD inh,VDR inhibitor
O=[N+]([O-])c1ccccc1CN1CCN(Cc2ccccn2)CC1,.,50µM*,-10%,0.79µM*,17µM*,10%
Cc1oc(C(=O)O)cc1COc1cccc2cccnc12,28µM*,40µM*,14%,79µM*,-9%,-3%
Cc1cccc(-c2noc(CN(C3CCCCC3)S(=O)(=O)c3ccc(F)cc3)n2)c1,.,2%,31%,11%,.,14%
N#CC1=C(N)SC2(CCCCC2)SC1c1ccccc1 (stereo not drawn),-5%,-34%,-12%,?,21µM*,-29%
O=c1[nH]cnc2c1sc1nc(-c3ccccc3)c3c(c12)CCCC3,11%,0%,31%,-6%,0%,-7%
Nc1ccc(O)c2c1C(=O)c1ccccc1C2=O,?,4µM*,?,5.6µM*,?,?
CCCc1cc(=O)oc2cc(OCC(=O)NCc3cccs3)ccc12,10%,2%,-2%,-35%,?,-19%
COc1cccc(CNCc2ccccc2OC)c1,1%,-5%,?,-100%,-10%,-18%
Cc1c(N(C)C)nc2ccccc2c1N,6%[11.4 µM],45µM*,14µM*,1µM*,-13%,16%
CN(C(=O)COC(=O)c1cccnc1Nc1ccccc1F)C1CCS(=O)(=O)C1 (stereo not drawn),6%,-1%,20%,-5%,-13%,11%
Cc1ccc(NC(=O)CSc2nnc(-c3cccs3)n2Cc2ccco2)cc1,-10%,?,-8%,?,-2%,6%
COc1cccc(NC(=O)CS(=O)(=O)Cc2nc(-c3ccc(C)cc3)oc2C)c1,.,-5%,23%,-13%,-8%,0%
Clc1ccc(SCCn2cncn2)cc1,.,?,?,45µM*,-8%,12%
CCN(CC)c1ccc(Nc2nc(N3CCOCC3)c3ccccc3n2)cc1,.,18µM*,-88%,18µM*,-2%,-8%
CCn1c(CCc2nc3ccccc3[nH]2)n[nH]c1=S,.,-15%,12%,4µM*,-18%,-8%
FC(F)(F)c1cccc(N2CCC(N=CN3CCCCCC3)=N2)c1,.,40µM*,?,-15%[11.4 µM],?,11%
CNC(=O)COc1coc(CN2CCN(c3cccc(Cl)c3)CC2)cc1=O,.,-16%[57.1 µM],34%,-5%,0%,-5%
COc1ccc(-c2n[nH]c(=S)n2Cc2ccco2)cc1,.,-38%,14%,14µM*,-23%,-4%
O=[N+]([O-])c1cc(-c2n(-c3ccccn3)c3ccccc3[n+]2-c2ccccn2)ccc1Cl,-12%,45µM*,-7%,-34%,-7%,-10%
COC(=O)CSc1nc(SC)nc2c1sc1nc(-c3ccco3)c3c(c12)CC(C)(C)OC3,.,.,21%,3%,-11%,-5%
CN(Cc1ccccc1)S(=O)(=O)c1ccc(NC(=O)c2cc(=O)c3ccccc3o2)cc1,.,-4%,39%,-12%,.,-6%
O=[N+]([O-])c1ccc(Cl)c(/C=N/N2CCN(c3ccccc3)CC2)c1,-18%,11µM*,?,10µM*,-8%,4%
